RecA intein inh: inhibitors of M. tuberculosis RecA intein splicing. P9WHJ3. cell-free RecA intein splicing, fluorescence. inhibition, % (concentration not given with the values). actives 0.75% (n = 290,000). AID 2221; in the data active means inhibition above about 30%;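 further: 0% = vehicle wells and 100% = reference inhibitor control wells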
Target sequence (P9WHJ3 whole entry, looked up): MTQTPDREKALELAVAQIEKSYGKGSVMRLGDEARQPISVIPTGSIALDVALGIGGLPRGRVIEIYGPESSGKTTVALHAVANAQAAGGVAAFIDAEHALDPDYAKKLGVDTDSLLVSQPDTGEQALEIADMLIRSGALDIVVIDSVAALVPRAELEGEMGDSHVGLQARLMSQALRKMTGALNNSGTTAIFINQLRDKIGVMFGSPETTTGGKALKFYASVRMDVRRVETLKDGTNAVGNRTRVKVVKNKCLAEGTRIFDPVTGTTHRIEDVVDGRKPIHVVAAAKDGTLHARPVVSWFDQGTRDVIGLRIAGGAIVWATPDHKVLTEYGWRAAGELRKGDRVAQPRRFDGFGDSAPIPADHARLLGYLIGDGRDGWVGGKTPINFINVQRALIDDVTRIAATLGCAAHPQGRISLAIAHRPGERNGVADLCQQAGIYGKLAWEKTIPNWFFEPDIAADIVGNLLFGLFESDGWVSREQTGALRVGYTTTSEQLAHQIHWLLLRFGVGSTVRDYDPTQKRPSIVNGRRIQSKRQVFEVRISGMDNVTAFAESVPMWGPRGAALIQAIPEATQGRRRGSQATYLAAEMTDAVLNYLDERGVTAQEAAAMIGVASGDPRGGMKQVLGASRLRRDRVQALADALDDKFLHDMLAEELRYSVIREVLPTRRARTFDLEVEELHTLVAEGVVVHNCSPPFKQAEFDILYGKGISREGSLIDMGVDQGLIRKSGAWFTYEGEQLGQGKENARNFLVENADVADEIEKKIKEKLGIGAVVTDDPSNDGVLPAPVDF
Mtb FBA inh: inhibitors of M. tuberculosis fructose-bisphosphate aldolase; P9WQA3; purified M. tuberculosis FBA, fluorescence read-out; inhibition, % at 1 µM; actives 2.3% (n = 360,000); in the data active means inhibition above about 27%;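 further: 0% = vehicle and 100% = reference inhibitor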
BJeLR viability: kills HRASV12-expressing BJeLR cells; BJeLR (HRASV12) viability, CellTiter-Glo ATP luminescence, 48 h; inhibition, % (test concentration not listed); actives 0.17% (n = 300,000); AID 1554; in the data active means inhibition above about 50%
PrPC TRFRET: reduces human prion protein on the cell surface; P04156; cell surface PrPC, TR-FRET read-out; inhibition, % at 13.8 µM; actives 0.43% (n = 370,000); AID 720596; in the data active means inhibition above about 24%; further: 0% = median of the test wells and 100% = reference compound wells
GDH-TPI counter: inhibits GDH-TPI coupling enzymes, artifact for Mtb FBA screen; GDH-TPI coupled enzyme counterscreen, NADH absorbance; AID 588335; inhibition, % at 4.8 µM; actives 1.2% (n = 360,000); in the data active means inhibition above about 30%;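 further: 0% = DMSO wells and 100% = wells lacking the enzyme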
* marks the source's active call; other numbers are inactive results. Most compounds without a hit are left out; they make up all but 4.2% or so of the library.

CCN(CC)c1ccc(C=Nc2ccc(C)cc2)c(O)c1 was read as Mtb FBA inh -2, BJeLR viability 7, PrPC TRFRET 2 and GDH-TPI counter 45*.
`CCC1CCCCN1C(=O)n1ncc(C(O)(c2ccccc2)c2ccccc2)n1` (centres undefined) gave PrPC TRFRET 8.
Screening O=C(c1ccc(N2CCN(C(=O)c3ccccc3)CC2)cc1)c1cccc(F)c1 returned RecA intein inh 3, Mtb FBA inh -2, BJeLR viability -1, PrPC TRFRET -4 and GDH-TPI counter 38*.
CN1CCN(CCCNC(=O)c2cc3c(=O)n(C)c4ccccc4c3s2)CC1 was read as RecA intein inh 0, Mtb FBA inh 89*, BJeLR viability -7, PrPC TRFRET -14 and GDH-TPI counter 12.
For COc1ccccc1C(=O)N1CCN(C(=O)[C@@H](Cc2ccccc2)NC(=O)[C@H]2O[C@@H](n3ccc(N)nc3=O)[C@H](O)[C@@H]2O)CC1 the results were PrPC TRFRET 1.
`Cc1c(/C=C(\C#N)C(=O)NCc2ccccc2)cc(C#N)n1C` gave RecA intein inh -5, Mtb FBA inh -4, BJeLR viability 3, PrPC TRFRET -4 and GDH-TPI counter 35*.
For CCOc1cc(C2NN=C(c3ccc(C)cc3)S2)ccc1O (centres undefined) the results were Mtb FBA inh 4, PrPC TRFRET -8 and GDH-TPI counter 34*.
`Cc1cc(/C=C(\C#N)C(N)=O)c(C)n1-c1ccc(N2CCOCC2)c([N+](=O)[O-])c1` gave RecA intein inh -1, Mtb FBA inh -2, BJeLR viability -10, PrPC TRFRET 1 and GDH-TPI counter 38*.
CN(C)/C=N/c1ncc(C(=O)c2ccc(-c3ccccc3)cc2)s1 was read as RecA intein inh -8, Mtb FBA inh -1, BJeLR viability -1, PrPC TRFRET 3 and GDH-TPI counter 34*.
Screening Fc1cccc(/C=N/Nc2ncnc3nc[nH]c23)c1 returned RecA intein inh -6, Mtb FBA inh 0, BJeLR viability 10, PrPC TRFRET -7 and GDH-TPI counter 42*.
O=C(NCc1ccccc1)c1ccc(Cl)cc1 was read as RecA intein inh -2, BJeLR viability -8 and PrPC TRFRET 7.
`CC(C)(O)C#Cc1ccccc1C(=O)NC(CC(N)=O)C(=O)O` (centres undefined) gave RecA intein inh -4, Mtb FBA inh 2, BJeLR viability 2, PrPC TRFRET -6 and GDH-TPI counter 32*.
Screening CCc1ccc(NC(=O)CN(C)S(=O)(=O)c2ccc3[nH]c(=O)oc3c2)cc1 returned RecA intein inh 2, Mtb FBA inh 4, BJeLR viability 3 and GDH-TPI counter -1.
Screening COc1ccc(S(=O)(=O)N(C)c2nc3ccccc3n3c(CC(C)C)nnc23)cc1 returned RecA intein inh 1, Mtb FBA inh 56*, BJeLR viability 1, PrPC TRFRET 4 and GDH-TPI counter 12.
`O=C1N=C(N2CCOCC2)S/C1=C/c1cccs1` gave RecA intein inh 8, Mtb FBA inh -2, BJeLR viability 13, PrPC TRFRET -11 and GDH-TPI counter 34*.
For COc1ccc(/C=N/n2c(N)c(S(=O)(=O)c3cccs3)c3nc4ccccc4nc32)cc1OC the results were RecA intein inh -5, Mtb FBA inh 3, BJeLR viability -4, PrPC TRFRET -4 and GDH-TPI counter 11.
Screening COC(=O)C[C@H]1CC[C@H]2[C@H](COc3ccc(NS(=O)(=O)c4ccccc4C)cc3C(=O)N2C)O1 returned PrPC TRFRET 2.
Screening CNC(=O)c1ccc(Nc2nnc(-c3ccc(C(N)=O)cc3)c3ccccc23)cc1 returned RecA intein inh -5, Mtb FBA inh 1, BJeLR viability -5, PrPC TRFRET -18 and GDH-TPI counter 39*.
`N#Cc1nc(-c2cccs2)oc1NCCCN1CCOCC1` gave RecA intein inh -4, Mtb FBA inh active, BJeLR viability -7, PrPC TRFRET -1 and GDH-TPI counter 15.
Screening O=C(/C=C/c1ccco1)N/C(=C\c1ccco1)C(=O)NCCc1nc2ccccc2[nH]1 returned RecA intein inh 5, Mtb FBA inh -8, BJeLR viability -2, PrPC TRFRET -4 and GDH-TPI counter 17.
Screening CCn1c(SCC(=O)Nc2oc(-c3ccccc3)c(-c3ccccc3)c2C#N)nnc1-c1ccncc1 returned RecA intein inh 5, Mtb FBA inh 0, BJeLR viability -5, PrPC TRFRET -1 and GDH-TPI counter 32*.
Cc1nn(-c2ccccc2)c(Cl)c1C1C(C#N)=C(N)Oc2n[nH]c(C)c21 (centres undefined) was read as RecA intein inh 62*, Mtb FBA inh -1, BJeLR viability -6, PrPC TRFRET -8 and GDH-TPI counter 6.
CC1=CC(c2ccccc2)n2nc(N3C(=O)c4ccccc4C3=O)nc2N1 (centres undefined) was read as RecA intein inh -2, Mtb FBA inh 30*, BJeLR viability -3, PrPC TRFRET -3 and GDH-TPI counter 2.
`CC(=O)Nc1ccc(C=NNC(=O)c2ccc(NS(=O)(=O)c3cccs3)cc2)cc1` gave Mtb FBA inh 2, PrPC TRFRET 4 and GDH-TPI counter 59*.
For COc1ccccc1C#Cc1ccc2c(=O)c3ccccc3n(C)c2c1 the results were RecA intein inh -15, Mtb FBA inh 5, BJeLR viability -10, PrPC TRFRET -2 and GDH-TPI counter 3.
For COC(=O)c1sc(NC(=O)c2ccco2)nc1C the results were RecA intein inh -2, Mtb FBA inh -1, BJeLR viability 3, PrPC TRFRET 0 and GDH-TPI counter 41*.
For O=c1c2cc3cc4c(cc3nc2ncn1Cc1cccnc1)OCO4 the results were PrPC TRFRET -20.
Screening Cc1cc(=O)oc2c3c(cc(OCC(=O)NCc4ccncc4)c12)OC(C)(C)CC3 returned RecA intein inh -4, Mtb FBA inh active, BJeLR viability 13, PrPC TRFRET 3 and GDH-TPI counter 16.
For CCN(CC)C(=O)CC[C@@H]1CC[C@]2(CCCN(Cc3ccccn3)C2)O1 the results were PrPC TRFRET 6.
For COc1ccc(-c2nnc(NC(=O)c3cc(C)on3)s2)cc1 the results were RecA intein inh 0, Mtb FBA inh 2, BJeLR viability 0, PrPC TRFRET 4 and GDH-TPI counter 35*.
COc1cc(-c2c(C(=O)c3ccccc3)[nH]c(N)c2C(N)=O)ccc1O was read as PrPC TRFRET -12.
`C=CCn1c(SCC(=O)Nc2ccc(CCCC)cc2)nnc1-c1ccc(Cl)cc1` gave PrPC TRFRET -2.
Screening CCc1c(Cc2ccccc2)ncn1CCc1ccccc1OC returned PrPC TRFRET 17.
Screening O=C(Nc1ccc(-c2nc3ccc(NC(=O)c4cccs4)cc3[nH]2)cc1)c1cccs1 returned RecA intein inh -4, Mtb FBA inh 4, BJeLR viability 19, PrPC TRFRET 19 and GDH-TPI counter 51*.
